Assay outcomes: PubChem BioAssay, Bradner/Qi Labs at DFCI
This excerpt belongs to a sample that is enriched for hits.
CBX7 AlphaScr = blocks human CBX7 binding to H3K27me3 peptide; O95931; AlphaScreen His6-CBX7 / biotin-H3K27me3 peptide binding; active compounds read low; normalised signal (fraction of DMSO) (concentration not given with the values); hit rate 1.1% among 66,000; in the data active means normalised signal below about 0.5
Target sequence (O95931 whole entry, looked up): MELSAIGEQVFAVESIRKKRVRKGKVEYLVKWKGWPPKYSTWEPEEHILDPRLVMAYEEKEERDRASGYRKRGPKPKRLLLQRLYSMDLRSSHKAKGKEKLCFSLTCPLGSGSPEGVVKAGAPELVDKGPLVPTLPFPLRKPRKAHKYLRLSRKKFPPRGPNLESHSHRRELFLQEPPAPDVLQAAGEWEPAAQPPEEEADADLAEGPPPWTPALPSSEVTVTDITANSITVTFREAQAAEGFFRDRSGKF
Numbers stand for hits; i = inactive.

SMILES	CBX7 AlphaScr
COc1ccc2[nH]c(C)c(CCNCc3ccc(F)cc3F)c2c1	i
COc1ccc(CCNCc2cc(OC)c3c(c2)OCO3)cc1	i
Cc1ccccc1-n1nnnc1C1(NCCc2c(C)[nH]c3ccccc23)CCCCC1	0.49
O=C1CSC(c2ccc(Cl)cc2)c2c(-c3ccccc3)nn(-c3ccccc3)c2N1 (stereo not drawn)	i
COc1ccc(-n2nnnc2C2(NCCc3c(C)[nH]c4c(Cl)ccc(Cl)c34)CCCCC2)cc1	i
COc1ccc(CCNCc2cccnc2)cc1OC	i
CN(C)c1ccc(C2SCC(=O)Nc3c2c(-c2ccccc2)nn3-c2ccccc2)cc1 (stereo not drawn)	0.42
COc1ccc2[nH]c(C)c(CCNCc3cccnc3)c2c1	i
COc1ccc(CCNCc2ccccn2)cc1OC	0.27
COc1ccc(/C=C/c2nc3ccccc3c(=O)n2-c2cc(C)cc(C)c2)cc1	i
O=C(CNS(=O)(=O)c1ccccc1)Nc1ccc(Cl)cc1C(=O)c1ccccc1	i
CCOC(=O)c1c(C)n(C2CCCCC2)c2cc(Br)c(OC(C)=O)cc12	i
Cc1ccc(-n2nnnc2C2(NCCc3c(C)[nH]c4c(Cl)c(Cl)ccc34)CCCCC2)cc1	i
Cc1cccc(NC(=O)CN2C(=O)C(C)N=C(c3ccccc3)c3ccccc32)c1C (stereo not drawn)	i
COc1ccc(C2SCC(=O)Nc3c2c(C)nn3-c2ccccc2)cc1 (stereo not drawn)	i
CCOc1ccc(NC(=O)CN2C(=O)CN=C(c3ccccc3)c3ccccc32)cc1	i
FC(F)(F)COc1ccc(N2CCNCC2)nn1	i
CCOc1ccc(NC(=O)CN2C(=O)CN=C(c3ccccc3)c3cc(Cl)ccc32)cc1	i
COc1ccc2[nH]c(C)c(CCNCc3nc[nH]c3C)c2c1	0.0075
CCCCNC(=O)CN1C(=O)C(C(C)CC)N=C(c2ccccc2F)c2cc(Cl)ccc21 (stereo not drawn)	i
